Experimental data taken from PubChem BioAssay (Tox21).
“And” between values parts separate entries of the source, which are not always exact repeats. Equal values may be shown once. Records with an inconclusive call do not appear. Where a structure was tested more than once in an assay, its records may differ in their call. The source made the active and inactive calls. Unless noted, the call rests on the fitted dose curve; in most records, active means well fitted curve in the direction sought with a large enough effect in the repeat runs; inconclusive means weak or mixed curves; inactive means no such curve, though single readings can be large; an effect the other way counts as inactive or inconclusive.

How the values were obtained:
[1] = qHTS assay to identify small molecule antagonists of the thyroid receptor (TR) signaling pathway - cell viability counter screen (AID 743064); further: nearly all actives have a fitted effect of over 50% in size; further: potency means the concentration at half of the fitted maximal effect
Method in brief: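 In-well cytotoxicity read by CellTiter-Fluor (30 min, 37 C) following 23.5 h exposure of GH3 cells bearing a TRE-luciferase sensor. Compounds were added alongside 1 nM (final) T3 to drive TR transactivation.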

[2] = test system: thyroid hormone receptor (rat, GH3 cells); experiment: qHTS assay to identify small molecule agonists of the thyroid receptor (TR) signaling pathway (AID 743066; calls by dose curve)
[3] = qHTS assay to identify small molecule antagonists of the estrogen receptor alpha (ER-alpha) signaling pathway - cell viability counter screen (AID 743074; calls by dose curve;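 further: HEK293 cells carrying ER-alpha-UAS-bla reporter stimulated with 17beta-estradiol; nearly all actives have a fitted effect of over 45% in size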; further: potency means the concentration at half of the fitted maximal effect)
[4] = qHTS assay to identify small molecule antagonists of the estrogen receptor alpha (ER-alpha) signaling pathway using the BG1 cell line - cell viability counter screen (AID 743081);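 further: compound given together with 17beta-estradiol as the ER stimulus; nearly all actives have a fitted effect of over 45% in size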; further: potency means the concentration at half of the fitted maximal effect
Aromatase (Homo sapiens) = Aromatase (Homo sapiens) (UniProt P11511); experiment: qHTS assay to identify aromatase inhibitors (AID 743083); further: nearly all actives have a fitted effect of over 55% in size; further: potency means the concentration at half of the fitted maximal effect
[5] = qHTS assay to identify aromatase inhibitors - cell viability counter screen (AID 743084);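 further: cells stimulated with testosterone during compound exposure; nearly all actives have a fitted effect of over 55% in size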; further: potency means the concentration at half of the fitted maximal effect
[6] = molecular target: Aryl hydrocarbon receptor (Homo sapiens) (UniProt P35869); experiment: qHTS assay to identify small molecule that activate the aryl hydrocarbon receptor (AhR) signaling pathway (AID 743085); further: nearly all actives have a fitted effect of over 15% in size; further: potency means the concentration at half of the fitted maximal effect;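 on activation: HG2L7.5c1 human HepG2 liver cells with stably integrated DRE-driven firefly reporter; series mostly up to about 70 µM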
Method in brief: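 Luminescence (ONE-Glo) from a dioxin-responsive-element luciferase reporter in HG2L7.5c1 HepG2 cells after 24 hr compound exposure at 37C; viability measured by CellTiter-Fluor fluorescence beforehand.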

[7] = qHTS assay to identify small molecule that activate the aryl hydrocarbon receptor (AhR) signaling pathway - cell viability counter screen (AID 743086); further: nearly all actives have a fitted effect of over 45% in size; further: potency means the concentration at half of the fitted maximal effect
Method in brief: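 Cytotoxicity counter screen: CellTiter-Fluor signal (30 min, 37 C) in 4000 HepG2 cells/well carrying the DRE-luciferase reporter, following 24 h compound exposure at 37 C.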

[8] = molecular target: Peroxisome proliferator-activated receptor gamma (Homo sapiens) (UniProt P37231); experiment: qHTS assay to identify small molecule agonists of the peroxisome proliferator-activated receptor gamma (PPARg) signaling pathway (AID 743094; active means well fitted activation curve with a large enough effect in the signal ratio in the repeat runs, not every such curve was filed as active; the % refers to the signal ratio; further: potency means the concentration at half of the fitted maximal effect)
Method in brief: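 HEK293H PPARg-bla cells, 5 h settle at 37C/5% CO2; compound (DMSO) 17 h, 37C; B/G FRET substrate 1 h RT; fluorescence intensity read-out. qHTS format.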

[9] = molecular target: Estrogen receptor (Homo sapiens) (UniProt P03372); experiment: qHTS assay to identify small molecule antagonists of the estrogen receptor alpha (ER-alpha) signaling pathway (AID 743069; active means well fitted curve in the direction sought with a large enough effect in the signal ratio in the repeat runs, not every such curve was filed as active; the % refers to the signal ratio)
Method in brief: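 Antagonist mode: compounds in DMSO were co-added with 17beta-estradiol to ER-alpha-bla HEK293 cells (2% charcoal-stripped serum) and left 18 h at 37C. Reporter inhibition was measured as FRET fluorescence after 2 h LiveBLAzer substrate at room temperature.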

[10] = molecular target: Estrogen receptor (Homo sapiens) (UniProt P03372); experiment: qHTS assay to identify small molecule agonists of the estrogen receptor alpha (ER-alpha) signaling pathway (AID 743075; calls by dose curve;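 further: HEK293 GripTite cells with ER-alpha and UAS-driven beta-lactamase reporter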)
[11] = molecular target: Estrogen receptor (Homo sapiens) (UniProt P03372); experiment: qHTS assay to identify small molecule agonists of the estrogen receptor alpha (ER-alpha) signaling pathway using the BG1 cell line (AID 743079); further: nearly all actives have a fitted effect of over 20% in size; further: potency means the concentration at half of the fitted maximal effect
[12] = qHTS assay to identify small molecule antagonists of the estrogen receptor alpha (ER-alpha) signaling pathway using the BG1 cell line (AID 743080; calls by dose curve;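 further: BG1 cells stimulated with 17beta-estradiol alongside compound; nearly all actives have a fitted effect of over 25% in size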; further: potency means the concentration at half of the fitted maximal effect)
Method in brief: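 BG1-Luc-4E2 cells (endogenous full-length ER-alpha, 4xERE luciferase) hormone-starved 5 days in charcoal-stripped FBS, plated 4,000/well for 24 h, then compound plus 17beta-estradiol for 21.5 h at 37 C; ONE-Glo luminescence read.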

[13] = qHTS assay to identify small molecule antagonists of the thyroid receptor (TR) signaling pathway (AID 743065); further: series mostly up to about 70 µM; nearly all actives have a fitted effect of over 55% in size
Method in brief: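 Antagonism measured as loss of luciferase signal in GH3 cells stably carrying a TRE-luciferase reporter, co-treated with compound and T3 (1 nM final) for 23.5 h at 37 C. Viability was read in the same well by CellTiter-Fluor.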

[14] = qHTS assay to identify small molecule antagonists of the peroxisome proliferator-activated receptor gamma (PPARg) signaling pathway - cell viability counter screen (AID 743194); further: nearly all actives have a fitted effect of over 55% in size; further: potency means the concentration at half of the fitted maximal effect
Method in brief: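 Viability was measured as CellTiter-Glo luminescence in GeneBLAzer PPARg UAS-bla HEK293H cells. These cells had been exposed 17 h at 37 C to compounds together with rosiglitazone at 50 nM final, with the beta-lactamase readout taken in the same wells.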

[15] = qHTS assay for small molecule agonists of the antioxidant response element (ARE) signaling pathway (AID 743202; active means well fitted activation curve with a large enough effect in the signal ratio in the repeat runs, not every such curve was filed as active; the % refers to the signal ratio)
Method in brief: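 After 16 hours of compound treatment at 37 C, HepG2 cells with a stably integrated ARE-driven beta-lactamase reporter were loaded 2 hours at room temperature with LiveBLAzer B/G FRET substrate and fluorescence intensity measured.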

[16] = qHTS assay for small molecule activators of the heat shock response signaling pathway - cell viability counter screen (AID 743209); further: nearly all actives have a fitted effect of over 50% in size; further: potency means the concentration at half of the fitted maximal effect
Method in brief: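 HSE-bla HeLa; 1500 cells/well; overnight 37 C, 5% CO2; compound 5 h 37 C; LiveBLAzer B/G substrate 2.5 h RT; CellTiter-Glo 30 min RT; luminescence.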

[17] = qHTS assay for small molecule activators of the heat shock response signaling pathway (AID 743210; active means well fitted activation curve with a large enough effect in the signal ratio in the repeat runs, with a control signal flat, not every such curve was filed as active; the % refers to the signal ratio; further: series mostly up to about 63 µM)
Method in brief: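 Compound exposure lasted 5 h at 37 C in HeLa cells carrying a heat-shock-element-driven beta-lactamase reporter. Read-out: fluorescence intensity after 2.5 h room-temperature loading with LiveBLAzer B/G FRET substrate.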

[18] = qHTS assay to identify small molecule agonists of the peroxisome proliferator-activated receptor delta (PPARd) signaling pathway - cell viability counter screen (AID 743211); further: nearly all actives have a fitted effect of over 55% in size; further: potency means the concentration at half of the fitted maximal effect
Method in brief: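 Viability was measured as CellTiter-Glo luminescence (30 min, room temperature) in the same wells as the beta-lactamase readout. GeneBLAzer PPARd UAS-bla HEK293H cells received compound after 5 h plating and were incubated 17 h at 37 C.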

Measured: Potency

Chain of Aryl hydrocarbon receptor (Homo sapiens) (P35869 whole entry, looked up): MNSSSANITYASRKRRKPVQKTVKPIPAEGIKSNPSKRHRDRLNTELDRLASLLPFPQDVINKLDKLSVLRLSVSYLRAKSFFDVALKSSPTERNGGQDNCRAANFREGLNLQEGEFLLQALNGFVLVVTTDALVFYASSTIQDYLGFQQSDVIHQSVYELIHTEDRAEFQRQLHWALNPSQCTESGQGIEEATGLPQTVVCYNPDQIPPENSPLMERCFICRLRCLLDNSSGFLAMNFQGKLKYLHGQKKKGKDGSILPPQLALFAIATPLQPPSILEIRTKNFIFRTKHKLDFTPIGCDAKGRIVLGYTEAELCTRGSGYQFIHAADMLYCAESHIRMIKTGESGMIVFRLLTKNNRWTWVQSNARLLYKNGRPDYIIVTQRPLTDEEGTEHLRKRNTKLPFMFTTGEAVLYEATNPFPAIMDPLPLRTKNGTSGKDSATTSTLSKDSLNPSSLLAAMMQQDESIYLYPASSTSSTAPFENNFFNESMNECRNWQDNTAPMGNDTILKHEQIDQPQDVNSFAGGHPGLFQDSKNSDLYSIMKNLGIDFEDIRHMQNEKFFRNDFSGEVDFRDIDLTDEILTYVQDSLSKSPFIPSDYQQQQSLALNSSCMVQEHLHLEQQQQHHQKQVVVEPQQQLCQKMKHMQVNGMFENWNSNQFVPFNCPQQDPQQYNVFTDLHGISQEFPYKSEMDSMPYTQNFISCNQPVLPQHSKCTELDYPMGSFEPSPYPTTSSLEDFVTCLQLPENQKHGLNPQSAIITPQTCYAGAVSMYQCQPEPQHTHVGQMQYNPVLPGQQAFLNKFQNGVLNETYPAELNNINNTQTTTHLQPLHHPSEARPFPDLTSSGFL
Chain of Peroxisome proliferator-activated receptor gamma (Homo sapiens) (P37231 whole entry, looked up): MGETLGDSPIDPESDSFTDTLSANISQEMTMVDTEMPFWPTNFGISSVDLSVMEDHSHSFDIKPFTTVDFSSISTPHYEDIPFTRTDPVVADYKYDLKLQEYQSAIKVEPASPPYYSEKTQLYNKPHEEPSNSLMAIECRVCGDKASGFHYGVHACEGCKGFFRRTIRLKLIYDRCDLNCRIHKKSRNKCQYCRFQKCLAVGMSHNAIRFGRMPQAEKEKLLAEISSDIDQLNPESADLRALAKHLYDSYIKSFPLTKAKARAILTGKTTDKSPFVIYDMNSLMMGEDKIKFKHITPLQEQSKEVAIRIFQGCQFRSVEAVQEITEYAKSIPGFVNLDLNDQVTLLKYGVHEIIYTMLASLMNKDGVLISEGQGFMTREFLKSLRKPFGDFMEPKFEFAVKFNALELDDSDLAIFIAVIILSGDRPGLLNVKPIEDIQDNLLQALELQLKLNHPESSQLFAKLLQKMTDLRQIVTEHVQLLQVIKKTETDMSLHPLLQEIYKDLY
Chain of Aromatase (Homo sapiens) (P11511 whole entry, looked up): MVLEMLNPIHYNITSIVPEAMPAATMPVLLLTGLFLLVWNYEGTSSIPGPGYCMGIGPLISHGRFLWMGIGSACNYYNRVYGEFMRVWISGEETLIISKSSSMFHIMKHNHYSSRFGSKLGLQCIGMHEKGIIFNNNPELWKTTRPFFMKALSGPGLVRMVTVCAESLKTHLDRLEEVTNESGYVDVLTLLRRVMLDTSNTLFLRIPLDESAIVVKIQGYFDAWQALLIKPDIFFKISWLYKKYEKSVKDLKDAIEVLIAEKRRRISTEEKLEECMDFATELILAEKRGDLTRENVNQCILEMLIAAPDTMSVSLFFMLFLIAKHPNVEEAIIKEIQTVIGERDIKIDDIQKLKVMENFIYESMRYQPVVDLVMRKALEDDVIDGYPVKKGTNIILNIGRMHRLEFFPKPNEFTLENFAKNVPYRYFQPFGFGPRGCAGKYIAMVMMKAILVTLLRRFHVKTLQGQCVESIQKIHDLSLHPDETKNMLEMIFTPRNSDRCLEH
Chain of Estrogen receptor (Homo sapiens) (P03372 whole entry, looked up): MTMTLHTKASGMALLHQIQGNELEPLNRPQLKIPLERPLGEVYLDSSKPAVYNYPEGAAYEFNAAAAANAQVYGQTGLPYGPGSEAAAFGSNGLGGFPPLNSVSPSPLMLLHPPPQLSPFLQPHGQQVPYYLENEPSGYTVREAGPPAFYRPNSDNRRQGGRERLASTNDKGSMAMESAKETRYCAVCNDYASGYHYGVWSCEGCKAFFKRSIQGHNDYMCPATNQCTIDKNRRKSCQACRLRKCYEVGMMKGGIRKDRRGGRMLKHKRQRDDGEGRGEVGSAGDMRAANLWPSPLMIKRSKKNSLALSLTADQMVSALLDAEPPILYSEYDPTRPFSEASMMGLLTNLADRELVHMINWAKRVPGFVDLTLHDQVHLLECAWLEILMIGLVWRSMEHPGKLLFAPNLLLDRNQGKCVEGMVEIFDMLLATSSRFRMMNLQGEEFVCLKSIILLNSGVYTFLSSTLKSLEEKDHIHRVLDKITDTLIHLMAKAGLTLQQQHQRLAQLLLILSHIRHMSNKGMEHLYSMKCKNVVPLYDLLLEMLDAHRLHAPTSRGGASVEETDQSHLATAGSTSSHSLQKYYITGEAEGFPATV

C[S+](CC[C@H](N)C(=O)O)C[C@H]1O[C@@H](n2cnc3c(N)ncnc32)[C@H](O)[C@@H]1O (some centres not stated)
inactive: [1] | [2] | [3] | [4] | Aromatase (Homo sapiens) | [5] | [6] | [7] | [8]

NCC1CCC(C(=O)O)CC1 (configuration not stated)
not listed: [12] | [13] | [14] | [15] | [16] | [17] | [18]
inactive: all other assays above

CCN(CC)CC#CCOC(=O)C(O)(c1ccccc1)C1CCCCC1 (configuration not stated)
inactive: [2] | [3] | Aromatase (Homo sapiens) | [6]
active: [1] 13.3 µM | [4] 9.44 µM | [5] 11.9 µM | [7] 18.8 µM

NC(N)=NCc1cccc(I)c1
active: [12] 21.1 µM and 11.9 µM
not listed: [11] | [13] | [14] | [15] | [16] | [17] | [18]
inactive: all other assays above

Nc1cc(Cl)c(NC2=NCCN2)c(Cl)c1
not listed: [13] | [14] | [15] | [16] | [17] | [18]
inactive: all other assays above

CC(C)(C)c1ccc2c(S(=O)(=O)O)c(C(C)(C)C)ccc2c1
active: [8] 9.52 µM
not listed: [12] | [13] | [14] | [15] | [16] | [17] | [18]
inactive: all other assays above

CC1(C)CCC(NC(=O)[C@@H](N)CCC(=O)O)CC1
not listed: [12] | [13] | [14] | [15] | [16] | [17] | [18]
inactive: all other assays above

C[N+](C)(C)CCOP(=O)(O)OP(=O)([O-])OC[C@H]1O[C@@H](n2ccc(N)nc2=O)[C@H](O)[C@@H]1O
not listed: [13] | [14] | [15] | [16] | [17] | [18]
inactive: all other assays above

CC1CCCC(C)N1NC(=O)c1ccc(Cl)c(S(N)(=O)=O)c1 (configuration not stated)
not listed: [12] | [13] | [14] | [15] | [16] | [17] | [18]
inactive: all other assays above

CC(C)C[C@H](NC(=O)[C@@H](COC(C)(C)C)NC(=O)[C@H](Cc1ccc(O)cc1)NC(=O)[C@H](CO)NC(=O)[C@H](Cc1c[nH]c2ccccc12)NC(=O)[C@H](Cc1cnc[nH]1)NC(=O)[C@@H]1CCC(=O)N1)C(=O)N[C@@H](CCCN=C(N)N)C(=O)N1CCC[C@H]1C(=O)NNC(N)=O
inactive: [1] | [2] | [3] | [4] | Aromatase (Homo sapiens) | [5] | [6] | [7] | [8]

O=C1[O][Bi][O]c2ccccc21
not listed: [6] | [8] | [13] | [14] | [15] | [16] | [17] | [18]
inactive: all other assays above

CN1C(C(=O)Nc2ccccn2)C(=O)c2sc(Cl)cc2S1(=O)=O (configuration not stated)
not listed: [1] | [4] | [14] | [15] | [16] | [17] | [18]
inactive: all other assays above

c1ccc(-n2cnnn2)cc1
inactive: [1] | [2] | [3] | [4] | Aromatase (Homo sapiens) | [5] | [7] | [8]

COc1c(Br)cc(Br)c(C)c1Br
inactive: [1] | [2] | [3] | [4] | [7] | [14] | [15] | [16] | [17] | [18]

CO/N=C(\C(=O)N[C@@H]1C(=O)N2C(C(=O)[O-])=C(C[n+]3ccc(N)n3CCO)CS[C@H]12)c1csc(N)n1
inactive: [1] | [3] | [4] | Aromatase (Homo sapiens) | [5] | [6] | [7] | [8]

O=C(CCCCCCCCc1cccnc1)N1CCC(C=C(c2ccccc2)c2ccccc2)CC1
active: [1] 27.3 µM | [3] 43.6 µM | [14] 19.5 µM | [18] 12.3 µM
inactive: [6] | [7] | [16]

CN(C)CCOc1ccc(/C(=C(/CCCl)c2ccccc2)c2ccccc2)cc1
inactive: [2] | [4] | [6] | [8]
active: [1] 10.6 µM and 10.2 µM | Aromatase (Homo sapiens) 21.1 µM and 6.42 µM | [5] 45.5 µM | [14] 25.8 µM | [16] 28.9 µM | [18] 14.5 µM
inactive and 40.5 µM (active): [7]

CCC(O)c1ccccc1 (configuration not stated)
inactive: [1] | [9] | [10] | [11] | [12] | [4] | Aromatase (Homo sapiens) | [5] | [7] | [8]

FC(F)(F)C(F)(F)C(F)(F)C(F)(F)C(F)(F)F
not listed: [1] | [4] | [14] | [15] | [16] | [17] | [18]
inactive: all other assays above

Nc1ccc(N)c([N+](=O)[O-])c1
inactive: [2] | Aromatase (Homo sapiens)
active: [1] 32.5 µM | [5] 61.1 µM | [6] 24.3 µM

CON=C1C[C@]2(C[C@@H]3C[C@@H](C/C=C(\C)C[C@@H](C)/C=C/C=C4\CO[C@@H]5[C@H](O)C(C)=C[C@@H](C(=O)O3)[C@]45O)O2)O[C@H](/C(C)=C/C(C)C)[C@H]1C
inactive: Aromatase (Homo sapiens) | [5] | [6] | [7]
active: [1] 5.31 µM | [3] 6.01 µM and 23.9 µM

CO/N=C(\C(=O)N[C@@H]1C(=O)N2C(C(=O)O)=C(COC(C)=O)CS[C@H]12)c1csc(N)n1 (stereo in doubt)
inactive: [1] | [2] | [3] | [4] | [7]

CN=C(N)NCCC[C@H](N)C(=O)O
inactive: [1] | [3] | [4] | Aromatase (Homo sapiens) | [5] | [6] | [7]

CNC(=O)C[C@@H](N)C(=O)N[C@@H](C(=O)N[C@@H]1C(=O)N2[C@@H]1SC(C)(C)[C@@H]2C(=O)O)c1ccc(O)cc1
not listed: [2] | [13] | [14] | [15] | [16] | [17] | [18]
inactive: all other assays above

COc1ccc(/C=N/NC(=O)c2ccncc2)c(C(=O)O)c1OC
active: [6] 11.9 µM
not listed: [1] | [14] | [15] | [16] | [17] | [18]
inactive: all other assays above

N=C(N)c1ccc(/C=C/c2ccc(C(=N)N)cc2O)cc1
not listed: [1] | [6] | [12] | [14] | [15] | [16] | [17] | [18]
inactive: all other assays above

CC(C)(S)C(=O)N[C@@H](CS)C(=O)O
inactive: [1] | [3] | [4] | Aromatase (Homo sapiens) | [5] | [6] | [7] | [8]

O=C(O)c1cc2cc(Cc3cccnc3)ccc2o1
active: [11] 18.8 µM
not listed: [1] | [10] | [14] | [15] | [16] | [17] | [18]
inactive: all other assays above

O=C1CC[C@@H](C(=O)N[C@H]2C[C@@H]2c2ccccc2)N1
not listed: [2] | [13] | [14] | [15] | [16] | [17] | [18]
inactive: all other assays above
